From PubChem BioAssay (NCI)
About 83,000 compounds went through this panel and 20% of them were active in at least one assay; those are over-represented in the sample as a whole.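 The test compound was applied at a single concentration to cells in 96-well plates for 48 hours, and percent growth was recorded.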 Values without a mark were called inactive. The source made the active and inactive calls. Rule for the calls: active = growth percent below 10; inactive = the rest.

Experiments:
Assay in all cases: NCI-60 one-dose screen, 48 h (100 = growth as untreated, 0 = no growth, -100 = all killed)
Conditions in all cases: 10 µM unless noted
NCI-H226 lung = test system: NCI-H226 lung
NCI-H322M lung = test system: NCI-H322M lung
HOP-62 NSCLC = test system: HOP-62 NSCLC
NCI-H460 lung = test system: NCI-H460 lung
HOP-92 NSCLC = test system: HOP-92 NSCLC
NCI-H522 lung = test system: NCI-H522 lung
A549/ATCC NSCLC = test system: A549/ATCC NSCLC
786-0 renal = test system: 786-0 renal
COLO 205 colon = test system: COLO 205 colon
DU-145 prostate = test system: DU-145 prostate
K-562 leukemia = test system: K-562 leukemia
MALME-3M melanoma = test system: MALME-3M melanoma
MDA-MB-231 breast = test system: MDA-MB-231 breast
RXF 393 renal = test system: RXF 393 renal
SF-268 CNS = test system: SF-268 CNS
SF-295 CNS = test system: SF-295 CNS
SF-539 CNS = test system: SF-539 CNS
UACC-257 melanoma = test system: UACC-257 melanoma
M14 melanoma = test system: M14 melanoma
HCT-15 colon = test system: HCT-15 colon

SMILES | growth (NCI-H226 lung) | growth (NCI-H322M lung) | growth (HOP-62 NSCLC) | growth (NCI-H460 lung) | growth (HOP-92 NSCLC) | growth (NCI-H522 lung) [%] | growth (A549/ATCC NSCLC) | growth (786-0 renal) | growth (COLO 205 colon) | growth (DU-145 prostate) | growth (K-562 leukemia) | growth (MALME-3M melanoma) [%] | growth (MDA-MB-231 breast) [%] | growth (RXF 393 renal) | growth (SF-268 CNS) [%] | growth (SF-295 CNS) [%] | growth (SF-539 CNS) | growth (UACC-257 melanoma) | growth (M14 melanoma) | growth (HCT-15 colon) [%]
Cc1sc2nc(NCc3ccccc3Cl)[nH]c(=O)c2c1C | 88.5% | 96.6% | 93.4% | 50.4% | 91.3% | 95.3 | 84% | 91% | 113% | 98% | 54.8% | 100 | 73 | 94.3% | 87.6 | 80.2 | 77.7% | 106% | 105% | 47.3
Nc1c(C(=O)c2ccc(Br)cc2)oc2nc(-c3cnccn3)cc(-c3cccs3)c12 | 98.6% | 103% | 94% | 97.2% | 90.8% | 98.8 | 103% | 102% | 118% | 107% | 92.7% | 102 | 101 | 96.6% | 104 | 99.6 | 98.8% | 103% | 98.9% | 97.7
COc1cc(/C=C/C(=O)c2ccc(F)cc2)ccc1Oc1nc(NCCO)nc(N2CCOCC2)n1 | 87.8% | 97.4% | 102% | 94.2% | 94.2% | 64.9 | 101% | 98.3% | 122% | 98.4% | 6.99% (active) | 78.8 | 86.7 | 108% | 81 | 93.2 | 88.2% | 98.3% | 84% | 39.2
CCCC(=O)NC(c1ccc2c(c1)OC(F)(F)O2)c1cc(C)c2cccnc2c1O (stereo not given) | 10.8% | 34.2% | 15.9% | -4.44% (active) | 33.5% | 18.2 | 16.5% | 0.74% (active) | 21.1% | 26% | 15.9% | 14.4 | 34.8 | 55.4% | 18.7 | 20.9 | 8.69% (active) | 3.17% (active) | -11.5% (active) | 39.3
COc1ccc(-c2cc(C(=O)N=Nc3c(O)[nH]c4ccccc34)c3ccccc3n2)cc1OC | 86.2% | 89.7% | 93.2% | 99% | 89.5% | 90.2 | 95.7% | 104% | 98.3% | 104% | 106% | 95.6 | 91.5 | 101% | 100 | 95.7 | 95.6% | 98.2% | 95.6% | 96.9
CC(=O)c1ccc(Nc2nc(SC(C)C)nc(-c3ccccc3)c2C#N)cc1 | 123% | 98.7% | 92.7% | 101% | 70.2% | 86.8 | 93.5% | 84.7% | 114% | 91.2% | 92.6% | 112 | 95.7 | 103% | 91.9 | 109 | 95.5% | 108% | 118% | 101
CO/N=C1\CCc2c(sc(NC(=O)c3cccc(C(F)(F)F)c3)c2C(N)=O)C1 | -10.4% (active) | 19.9% | -0.189% (active) | 2.77% (active) | -12.7% (active) | 26.5 | -9.56% (active) | 1.79% (active) | 72.6% | 52.9% | 70.1% | 29.4 | 37.7 | -6% (active) | 51.8 | 30.8 | 34.2% | 66% | 47.7% | 64.6
N#Cc1c(-c2ccc(Cl)cc2)nc2c(-c3ccccc3)c(Nc3ccccc3)nn2c1N | 41.5% | 64% | 57.5% | -8.88% (active) | 35.2% | 72.3 | 29.5% | 25.1% | 57% | 63.6% | 67.3% | 79.9 | 26 | 78.8% | 82.4 | 46 | 80.6% | 105% | 70.1% | 67.2
O=C(O)CCCCCN1C(=O)/C(=C/c2ccc(O)c(O)c2)SC1=S | 106% | 89.9% | 110% | 108% | 139% | 98 | 113% | 105% | 125% | 103% | 100% | 97.5 | 91.8 | 124% | 103 | 99.3 | 96% | 108% | 106% | 101
N/C(=N\c1nc2c(Cl)cc(Cl)cc2s1)C(Cl)(Cl)Cl | 73.5% | -55.6% (active) | 20.1% | -1.22% (active) | 46.4% | 82.4 | -12.9% (active) | 85.4% | -16% (active) | -27.8% (active) | 71.3% | 91.7 | 38.4 | 53.7% | 75.7 | 11.3 | 44.5% | 78.1% | 93.3% | 57.5
CCOC(=O)c1c(Nc2ccccc2)nn2c(N)c(C#N)c(-c3ccccc3)nc12 | 83.3% | 94.8% | 97.7% | 93.2% | 81.8% | 89.7 | 97% | 79.5% | 87.4% | 81.1% | 48.5% | 96 | 63.9 | 68.3% | 87.4 | 81.3 | 82.2% | 111% | 89% | 52.4
COc1cc2nc(-c3ccc(Cl)cc3)cc(OCCCNCC3CCCO3)c2cc1OC (stereo not given) | 75.8% | 66.7% | 64.3% | 30.2% | 35.4% | 45.1 | 53.2% | 43.3% | 33.5% | 49.2% | 16.7% | 12.3 | 33.8 | 31.3% | 77.9 | 34.5 | 56.4% | -33.9% (active) | -71.5% (active) | 23.9
COc1cc(/C=C/C(=O)c2cc(OC)c(OC)c(OC)c2)ccc1OCc1ccc(F)cc1 | 49.5% | 49.7% | 36.2% | 54% | 44.7% | 56.4 | 51.2% | 62.8% | 70% | 58.3% | 11.7% | 67.6 | 46.8 | 77.7% | 58 | 54.7 | 9.22% (active) | 79.8% | 71% | 16
COc1ccccc1C(=O)CSc1nc(Nc2ccc(S(N)(=O)=O)cc2)c2ccccc2n1 | 94.9% | 82.6% | 86.7% | 85.1% | 89.6% | 90.5 | 98.5% | 91% | 107% | 96.9% | 85.7% | 90.2 | 77.3 | 97.1% | 89.9 | 97.6 | 81.2% | 111% | 94.1% | 92.4
O=C1c2c(c3c4cc(Br)ccc4[nH]c3c3ccc4ccccc4c23)C(=O)N1CCO | 88.9% | 96.8% | 96.3% | 62.5% | 103% | 76.5 | 91.7% | 100% | 92% | 103% | 71.6% | 103 | 75.3 | 107% | 105 | 91.8 | 90.9% | 97.4% | 103% | 72.8
